Out of some 290,000 compounds screened, about 27,000 (9.3%) were called active. The sample as a whole holds a higher share of actives than the screen did. Unmarked numbers belong to inactive results. Cut-off read from the data, not from the text of the source: active = inhibition mostly above about 28% (no sharp cut-off); inactive = mostly below about 43%. Where a SMILES comes first, the peptide text is derived from it. Bridges are numbered along the chain shown (N, C = ends).
Test: A qHTS for Small Molecule Inhibitors of Shiga Toxin; note: 0% is about no effect
Conditions: Vero cells, Shiga toxin protein synthesis inhibition reporter; at 38.7 µM, active compounds read high

Row | Structure (SMILES) | inhibition
1 | O=C(CSc1nnc2c(n1)[nH]c1ccccc12)NC1CCCCC1 | -11%
2 | COc1cccc2c(C)c(C(=O)O)[nH]c12 | -35.1% (active)
3 | CCCCC1(C(=O)OCC)NC(c2ccc(O)cc2)C2C(=O)N(c3ccccc3)C(=O)C21 (stereo not drawn) | -10.2%
4 | COC(=O)CCC(=O)N1CCCC(CO)(Cc2ccccc2)C1 (stereo not drawn) | 110% (active)
5 | Cc1ccc(-c2nnc(CN3CCN(C)CC3)o2)cc1 | 21.4%
6 | COc1ccc(CNC(=O)c2c[nH]c3c(OC)cc(OC)cc3c2=O)cc1 | -11.7%
7 | COc1ccc(C2Nc3ccccc3C(=O)N2c2ccc(F)cc2)cc1Cn1nnc2ccccc21 (stereo not drawn) | -5.43%
8 | CN(C)/C=C(\C=[N+](C)C)c1[nH]ncc1[N+](=O)[O-] | -4.31%
9 | CN(Cc1c(F)cccc1Cl)S(=O)(=O)c1cccs1 | 20.7%
10 | O=C(c1ccc(Cl)c(Cl)c1)N1CCCC1 | -12.2%
11 | O=S(=O)(Nc1ccc2nc(-c3ccco3)[nH]c2c1)c1ccccc1 | 70.6% (active)
12 | Cc1cc(/C=C2\SC(=O)N(C)C2=O)c(C)n1-c1cccc(C(=O)O)c1 | 3.52%
13 | Cc1nc(COc2cccc(Cl)c2)sc1C(=O)/C=C/N(C)C | 48.6%
14 | Cc1nn(CC(=O)N2CCCCC2)c(=O)c2nn(-c3ccccc3)c(C)c12 | -2.2%
15 | COc1ccc2c(c1)C(c1cccs1)=NNC(c1cccnc1)=N2 | 39.6%
16 | CCn1c(SCC(=O)NC2CC2)nnc1-c1ccccn1 | -11.7%
17 | Cc1cccc(OCc2ccc(C(=O)Nc3ccc(F)cc3)cc2)c1 | -8.13%
18 | Cc1nc(NC(=O)C23CCC(C)(C(=O)O2)C3(C)C)sc1C (stereo not drawn) | -12.8%
19 | CCCNC(=O)c1c(Cl)cnn1-c1ccc(C)cc1 | 59.9% (active)
20 | Cc1ccc2c(c1)N(S(=O)(=O)c1cc(-c3cc(C)no3)ccc1C)CCO2 | 18.2%
21 | COc1ccc(N(CC(=O)NC(C)(C)C)C(=O)c2ccco2)cc1 | -10.7%
22 | COc1cccc(NC(=O)c2ccc(S(=O)(=O)N(C)C)cc2)c1 | 70.6%
23 | Oc1cccc(/C=N/Nc2ccc(Cl)nn2)c1O | 60.3% (active)
24 | COc1ccc(N(CC(=O)Nc2cc(OC)cc(OC)c2)S(=O)(=O)c2c(C)n[nH]c2C)cc1 | 5.74%

Row | Structure (SMILES) | inhibition
25 | NS(=O)(=O)c1cc(C(=O)NCCOc2ccccc2)c(Cl)cc1Cl | -6.15%
26 | O=C(Nc1ncc([N+](=O)[O-])s1)C1COc2ccccc2O1 (stereo not drawn) | 93.4% (active)
27 | CC(C)CNS(=O)(=O)c1ccc(OCC(=O)Nc2ccc3c(c2)OCO3)c(Cl)c1 | -2.63%
28 | O=C(CN(Cc1ccccc1)C(=O)CCC(=O)Nc1ccccn1)NCCc1ccccc1 | -11.7%
29 | CC(NC(=O)CNC(=O)Cc1cccc2ccccc12)c1ccc(S(N)(=O)=O)cc1 (stereo not drawn) | -8.32%
30 | Cc1ccc(-c2nnc(SC(C)C#N)n2N)cc1 (stereo not drawn) | 12.2%
31 | Cc1ccc(N=Nc2c(C)[nH]n(-c3ccccc3)c2=O)cc1 | 25.5%
32 | O=C(CSc1nnnn1-c1ccc2c(c1)CCC2)Nc1ccc2c(c1)OCCO2 | 33.4%
33 | O=C1CCC(C(=O)N2CCCCO2)CN1Cc1cccc(C(F)(F)F)c1 (stereo not drawn) | 29.5%
34 | COC(=O)CCNc1ccc2c(c1)OCCO2 | 155% (active)
35 | CS(=O)(=O)N1CCc2cc(C(=O)Nc3ccccc3)ccc21 | 3.54%
36 | O=C(NNC(=O)c1cccnc1)Nc1ccccc1 | 2.5%
37 | COc1ccc(C(=O)/C=C/c2ccc(OC3CSC3)cc2)cc1 | 2.97%
38 | S=C(NCCCc1ccccc1)Nc1ccc(Br)cc1 | 0.943%
39 | N#CCC(=O)N/N=C/c1ccc(SCC(=O)Nc2ccccc2)o1 | 17.4%
40 | CCOc1cc(C2C(C(=O)c3ccco3)=C(O)C(=O)N2Cc2ccccc2)ccc1O (stereo not drawn) | -8.41%
41 | CC(C)(C)c1ccc(C(=O)CSc2ncn[nH]2)cc1 | 63.4% (active)
42 | COc1cccc(NC(=O)c2ccc(Cn3cc([N+](=O)[O-])cn3)o2)c1 | 12.9%
43 | C[C@@H](O)[C@@H]1NC(=O)[C@H](CCCCN)NC(=O)[C@H](Cc2c[nH]c3ccccc23)NC(=O)[C@H](Cc2ccccc2)NC(=O)[C@H](Cc2ccccc2)NC(=O)[C@H](CC(N)=O)NC(=O)[C@H](CCCCN)NC(=O)[C@@H](NC(=O)[C@@H]2CCCN2)CSSC[C@@H](C(=O)N[C@@H](CCCCN)C(=O)O)NC(=O)[C@H](CO)NC(=O)[C@H](CO)NC(=O)[C@H](Cc2ccccc2)NC1=O (H-PCKNFFWKTFSSCK-OH; disulfide 2-13) | -9.69%
44 | O=C(NCCCN1CCOCC1)c1ccccc1NS(=O)(=O)c1ccc(F)cc1 | 43.2%
45 | COc1cccc(Oc2ccc(N)cc2)c1 | 33.2% (active)
46 | COCCSc1nnc(NC(=O)CCS(=O)(=O)Cc2ccccc2)s1 | -28.2%
47 | O=C(CSc1nc2ccccc2o1)N1CCN(c2ccccc2)CC1 | -6.06%
48 | Oc1ccc(Br)cc1/C=N/Nc1ccccn1 | 66.3% (active)
